Holding throughout (experiment): DAPPL (digital affinity profiling via proximity ligation, sequencing); 10 mM Tris-HCl pH 7.5, 50 mM NaCl, 1 mM DTT, 4% glycerol, room temperature, 30 min; GST-TFs on glutathione beads, 16-mer random dsDNA library, 0.1% formaldehyde crosslink after washing; high values mean tight binding
Assay [1] concerns the target T1, FEV (Homo sapiens, UniProt Q99581 1-238).
T1 sequence: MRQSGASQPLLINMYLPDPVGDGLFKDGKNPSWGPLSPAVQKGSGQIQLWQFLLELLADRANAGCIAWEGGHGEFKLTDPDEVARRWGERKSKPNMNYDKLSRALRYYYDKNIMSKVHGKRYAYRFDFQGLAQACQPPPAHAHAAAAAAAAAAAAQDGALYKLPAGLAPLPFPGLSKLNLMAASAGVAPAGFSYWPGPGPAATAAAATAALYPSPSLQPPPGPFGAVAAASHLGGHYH
The conditions noted are these: protein: recombinant; tags: N-terminal GST; dsDNA, one strand shown. The procedure, abridged:
(§1)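 Human transcription factors fused to GST were expressed in yeast, captured on glutathione beads, given DNA barcodes and pooled with a GST-only negative control. Pools were incubated with 200 nmole of a 16-mer random double-stranded DNA library in Tris/NaCl/DTT/glycerol buffer at room temperature for 30 min. They were then washed, crosslinked with 0.1% formaldehyde, proximity-ligated (BsaI/T4 ligase, 1 h, 37 °C), PCR-amplified and sequenced on an Illumina NextSeq500. Binding signal is each 6-mer's read frequency for a factor divided by its frequency for the GST control.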

The target of assay [2] is ETV5 (Homo sapiens, UniProt P41161 1-510). To be noted: protein: recombinant; tags: N-terminal GST; dsDNA, one strand shown. The procedure, abridged:
as §1

In assay [3] the target is HSF1 (Homo sapiens, UniProt Q00613 1-529). To be noted: protein: recombinant; tags: N-terminal GST; chain copies: 3; dsDNA, one strand shown. The procedure, abridged:
as §1

Assay [4] concerns the target T2, SPIC (Homo sapiens, UniProt Q8N5J4 1-248).
T2 sequence: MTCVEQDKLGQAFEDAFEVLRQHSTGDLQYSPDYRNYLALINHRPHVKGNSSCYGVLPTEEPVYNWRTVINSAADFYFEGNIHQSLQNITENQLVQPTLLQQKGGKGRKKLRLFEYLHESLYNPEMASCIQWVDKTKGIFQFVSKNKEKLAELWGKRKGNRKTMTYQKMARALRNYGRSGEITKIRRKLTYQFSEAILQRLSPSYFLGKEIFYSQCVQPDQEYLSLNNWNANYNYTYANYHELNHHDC
The conditions noted are these: protein: recombinant; tags: N-terminal GST; dsDNA, one strand shown. In a few lines: as §1

Assay [5] concerns the target ELF4 (Homo sapiens, UniProt Q99607 1-663). The conditions noted are these: protein: recombinant; tags: N-terminal GST; dsDNA, one strand shown. The procedure, abridged: as §1
The target of assay [6] is T3, ELK4 (Homo sapiens, UniProt P28324-2 1-405).
T3 sequence: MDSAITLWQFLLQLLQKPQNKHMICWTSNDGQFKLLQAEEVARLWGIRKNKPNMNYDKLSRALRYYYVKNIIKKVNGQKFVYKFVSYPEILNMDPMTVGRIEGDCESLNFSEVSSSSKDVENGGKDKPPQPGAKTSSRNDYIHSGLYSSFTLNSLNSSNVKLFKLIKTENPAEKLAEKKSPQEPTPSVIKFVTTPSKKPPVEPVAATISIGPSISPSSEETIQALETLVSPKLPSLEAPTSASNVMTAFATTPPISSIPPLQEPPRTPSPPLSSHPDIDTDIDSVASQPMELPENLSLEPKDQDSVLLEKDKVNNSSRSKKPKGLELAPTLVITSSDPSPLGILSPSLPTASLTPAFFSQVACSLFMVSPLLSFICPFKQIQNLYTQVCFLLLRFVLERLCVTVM
The conditions noted are these: protein: recombinant; tags: N-terminal GST; dsDNA, one strand shown. In a few lines:
as §1

Assay [7] has as its target T4, ETV2 (Homo sapiens, UniProt O00321 1-342).
T4 sequence: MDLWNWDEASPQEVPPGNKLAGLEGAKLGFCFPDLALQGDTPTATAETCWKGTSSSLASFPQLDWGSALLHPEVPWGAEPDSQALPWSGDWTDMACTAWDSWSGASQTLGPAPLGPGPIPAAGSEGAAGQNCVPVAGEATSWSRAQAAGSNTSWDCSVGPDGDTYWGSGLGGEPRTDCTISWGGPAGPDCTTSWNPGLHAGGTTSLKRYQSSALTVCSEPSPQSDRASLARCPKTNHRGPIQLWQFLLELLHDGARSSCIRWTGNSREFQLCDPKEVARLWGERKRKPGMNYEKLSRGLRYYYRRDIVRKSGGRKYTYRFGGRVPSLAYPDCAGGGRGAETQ
The conditions noted are these: protein: recombinant; tags: N-terminal GST; dsDNA, one strand shown. In a few lines: as §1

Assay [8] has as its target T5, ELF3 (Homo sapiens, UniProt P78545 1-371).
T5 sequence: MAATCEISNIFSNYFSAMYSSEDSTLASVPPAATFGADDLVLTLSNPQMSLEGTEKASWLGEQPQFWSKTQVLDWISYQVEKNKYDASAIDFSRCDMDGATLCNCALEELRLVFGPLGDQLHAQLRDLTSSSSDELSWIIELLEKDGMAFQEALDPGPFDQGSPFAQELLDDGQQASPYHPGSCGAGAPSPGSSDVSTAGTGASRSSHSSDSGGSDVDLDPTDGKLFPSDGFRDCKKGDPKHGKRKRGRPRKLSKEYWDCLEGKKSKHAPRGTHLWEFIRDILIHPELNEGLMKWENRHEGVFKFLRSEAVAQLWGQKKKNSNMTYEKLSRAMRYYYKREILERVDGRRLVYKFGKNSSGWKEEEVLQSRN
The conditions noted are these: protein: recombinant; tags: N-terminal GST; dsDNA, one strand shown. In a few lines:
as §1

Assay [9] concerns the target CRX (Homo sapiens, UniProt O43186 1-299). The conditions noted are these: protein: recombinant; tags: N-terminal GST; dsDNA, one strand shown. The procedure, abridged:
as §1

Assay [10] addresses ETV1 (Homo sapiens, UniProt P50549 1-477). The conditions noted are these: protein: recombinant; tags: N-terminal GST; dsDNA, one strand shown. The procedure, abridged:
as §1

Sequence of ETV5 (P41161 whole entry): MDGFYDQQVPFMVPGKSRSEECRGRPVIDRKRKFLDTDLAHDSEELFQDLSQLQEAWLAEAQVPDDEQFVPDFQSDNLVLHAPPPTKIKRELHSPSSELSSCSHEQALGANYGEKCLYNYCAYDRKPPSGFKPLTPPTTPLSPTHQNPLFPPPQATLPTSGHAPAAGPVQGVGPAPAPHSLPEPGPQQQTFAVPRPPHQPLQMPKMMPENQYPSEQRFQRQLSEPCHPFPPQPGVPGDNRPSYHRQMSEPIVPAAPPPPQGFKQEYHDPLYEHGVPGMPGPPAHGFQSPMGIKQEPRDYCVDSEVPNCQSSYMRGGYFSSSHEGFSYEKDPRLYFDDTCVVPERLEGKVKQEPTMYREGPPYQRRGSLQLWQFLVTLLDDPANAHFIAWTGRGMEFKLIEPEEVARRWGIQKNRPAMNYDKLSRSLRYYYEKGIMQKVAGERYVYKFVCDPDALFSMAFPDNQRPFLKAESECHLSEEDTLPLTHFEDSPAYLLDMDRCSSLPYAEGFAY
Sequence of CRX (O43186 whole entry): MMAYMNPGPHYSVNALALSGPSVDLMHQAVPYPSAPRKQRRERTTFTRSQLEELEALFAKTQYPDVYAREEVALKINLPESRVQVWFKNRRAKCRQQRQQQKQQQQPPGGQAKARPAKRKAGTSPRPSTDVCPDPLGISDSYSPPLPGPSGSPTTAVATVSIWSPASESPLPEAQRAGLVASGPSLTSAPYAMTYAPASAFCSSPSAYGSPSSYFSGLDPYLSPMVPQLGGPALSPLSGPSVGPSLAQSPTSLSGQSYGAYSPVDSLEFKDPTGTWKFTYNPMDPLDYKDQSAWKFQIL
Sequence of ELF4 (Q99607 whole entry): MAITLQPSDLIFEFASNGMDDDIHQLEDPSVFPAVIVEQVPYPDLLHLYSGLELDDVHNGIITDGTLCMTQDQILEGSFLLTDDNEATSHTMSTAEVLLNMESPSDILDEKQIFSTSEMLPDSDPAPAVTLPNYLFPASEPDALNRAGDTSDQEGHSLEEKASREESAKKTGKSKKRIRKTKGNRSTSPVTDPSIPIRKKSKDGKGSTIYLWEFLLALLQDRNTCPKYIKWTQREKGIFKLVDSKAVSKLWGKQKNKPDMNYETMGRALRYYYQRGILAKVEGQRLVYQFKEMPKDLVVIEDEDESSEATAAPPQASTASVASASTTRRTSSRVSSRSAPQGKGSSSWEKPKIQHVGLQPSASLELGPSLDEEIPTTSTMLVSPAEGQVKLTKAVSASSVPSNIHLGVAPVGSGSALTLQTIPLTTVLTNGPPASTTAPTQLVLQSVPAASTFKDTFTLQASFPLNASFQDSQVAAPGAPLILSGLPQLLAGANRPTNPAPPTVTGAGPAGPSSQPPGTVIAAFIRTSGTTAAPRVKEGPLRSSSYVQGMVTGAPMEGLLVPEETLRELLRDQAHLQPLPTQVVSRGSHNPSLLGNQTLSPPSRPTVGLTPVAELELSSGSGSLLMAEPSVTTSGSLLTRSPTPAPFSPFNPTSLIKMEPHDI
Sequence of ETV1 (P50549 whole entry): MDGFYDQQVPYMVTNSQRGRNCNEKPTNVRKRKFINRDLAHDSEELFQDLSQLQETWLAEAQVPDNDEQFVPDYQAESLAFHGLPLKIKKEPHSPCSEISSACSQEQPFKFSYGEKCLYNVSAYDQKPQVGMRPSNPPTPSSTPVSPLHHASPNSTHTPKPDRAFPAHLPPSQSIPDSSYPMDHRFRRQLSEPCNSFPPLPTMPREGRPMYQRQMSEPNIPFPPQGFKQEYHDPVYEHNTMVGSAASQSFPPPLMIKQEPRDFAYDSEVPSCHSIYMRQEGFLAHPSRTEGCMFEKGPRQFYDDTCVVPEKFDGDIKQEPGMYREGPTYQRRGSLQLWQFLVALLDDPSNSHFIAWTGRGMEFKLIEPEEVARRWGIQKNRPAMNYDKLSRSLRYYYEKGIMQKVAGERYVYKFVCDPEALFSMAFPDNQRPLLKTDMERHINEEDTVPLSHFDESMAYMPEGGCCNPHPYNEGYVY
Sequence of HSF1 (Q00613 whole entry): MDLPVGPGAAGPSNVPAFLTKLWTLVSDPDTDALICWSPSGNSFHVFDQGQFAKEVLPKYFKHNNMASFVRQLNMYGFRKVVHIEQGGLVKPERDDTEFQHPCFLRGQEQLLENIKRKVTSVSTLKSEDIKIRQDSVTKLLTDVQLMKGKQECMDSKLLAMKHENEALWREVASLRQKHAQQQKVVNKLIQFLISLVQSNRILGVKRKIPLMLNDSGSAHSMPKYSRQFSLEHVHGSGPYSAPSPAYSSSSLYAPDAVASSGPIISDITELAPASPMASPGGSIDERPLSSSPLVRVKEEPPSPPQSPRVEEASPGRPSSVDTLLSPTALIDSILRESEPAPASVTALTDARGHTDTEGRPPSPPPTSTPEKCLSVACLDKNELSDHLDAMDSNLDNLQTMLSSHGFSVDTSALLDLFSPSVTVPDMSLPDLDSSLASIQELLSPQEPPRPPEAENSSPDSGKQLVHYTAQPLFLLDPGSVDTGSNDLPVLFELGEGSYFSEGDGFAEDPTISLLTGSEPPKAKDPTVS

Regarding ATCTAG, the binding signal was 1.04 fold enrichment (6-mer frequency, TF over GST control) in assay [1]; 1 fold enrichment (6-mer frequency, TF over GST control) in [2]; 2.66 fold enrichment (6-mer frequency, TF over GST control) in [3]; 1.19 fold enrichment (6-mer frequency, TF over GST control) in [4]; 1.09 fold enrichment (6-mer frequency, TF over GST control) in assay [5]; 1.27 fold enrichment (6-mer frequency, TF over GST control) in assay [6]. The binding signal in assay [7] is 1.06 fold enrichment (6-mer frequency, TF over GST control); in [8] it was 1.24 fold enrichment (6-mer frequency, TF over GST control); in assay [9], 1.7 fold enrichment (6-mer frequency, TF over GST control); in assay [10], 1.03 fold enrichment (6-mer frequency, TF over GST control).

For the sequence CTTCTG, the binding signal in [1] is 1.23 fold enrichment (6-mer frequency, TF over GST control); in assay [2], 1.35 fold enrichment (6-mer frequency, TF over GST control); in [3], 2.07 fold enrichment (6-mer frequency, TF over GST control); in assay [4], 1.39 fold enrichment (6-mer frequency, TF over GST control); in assay [5], 1.42 fold enrichment (6-mer frequency, TF over GST control); in [6], 1.57 fold enrichment (6-mer frequency, TF over GST control). Besides, the binding signal in assay [7] is 1.32 fold enrichment (6-mer frequency, TF over GST control); in assay [8] it was 1.29 fold enrichment (6-mer frequency, TF over GST control); in assay [9], 1.49 fold enrichment (6-mer frequency, TF over GST control); in [10], 1.22 fold enrichment (6-mer frequency, TF over GST control).

Turning to TGCTCC, the binding signal is 1.38 fold enrichment (6-mer frequency, TF over GST control) in assay [1]; 1.42 fold enrichment (6-mer frequency, TF over GST control) in assay [2]; 1.27 fold enrichment (6-mer frequency, TF over GST control) in assay [3]; 1.45 fold enrichment (6-mer frequency, TF over GST control) in [4]; 1.41 fold enrichment (6-mer frequency, TF over GST control) in assay [5]; 1.41 fold enrichment (6-mer frequency, TF over GST control) in assay [6]. For the same sequence, the binding signal in assay [7] was 1.48 fold enrichment (6-mer frequency, TF over GST control); in assay [8] it was 1.47 fold enrichment (6-mer frequency, TF over GST control); in [9] it was 1.12 fold enrichment (6-mer frequency, TF over GST control); in assay [10], 1.31 fold enrichment (6-mer frequency, TF over GST control).

Take CTTAGG: the binding signal in assay [1] was 1.11 fold enrichment (6-mer frequency, TF over GST control); in assay [2], 1.15 fold enrichment (6-mer frequency, TF over GST control); in assay [3], 1.29 fold enrichment (6-mer frequency, TF over GST control); in assay [4], 1.3 fold enrichment (6-mer frequency, TF over GST control); in [5] it was 1.16 fold enrichment (6-mer frequency, TF over GST control); in assay [6], 1.04 fold enrichment (6-mer frequency, TF over GST control). Moreover, the binding signal in [7] was 1.23 fold enrichment (6-mer frequency, TF over GST control); in assay [8], 1.49 fold enrichment (6-mer frequency, TF over GST control); in assay [9], 1.8 fold enrichment (6-mer frequency, TF over GST control); in assay [10] it was 1.19 fold enrichment (6-mer frequency, TF over GST control).

Regarding CTAGAT, the binding signal is 1.13 fold enrichment (6-mer frequency, TF over GST control) in assay [1]; 1.19 fold enrichment (6-mer frequency, TF over GST control) in assay [2]; 2.7 fold enrichment (6-mer frequency, TF over GST control) in assay [3]; 1.16 fold enrichment (6-mer frequency, TF over GST control) in assay [4]; 1.16 fold enrichment (6-mer frequency, TF over GST control) in [5]; 1.17 fold enrichment (6-mer frequency, TF over GST control) in assay [6]. The binding signal was 1.17 fold enrichment (6-mer frequency, TF over GST control) in assay [7]; 1.15 fold enrichment (6-mer frequency, TF over GST control) in assay [8]; 1.83 fold enrichment (6-mer frequency, TF over GST control) in assay [9]; 1.17 fold enrichment (6-mer frequency, TF over GST control) in assay [10].

Consider CGCCCT, for which the binding signal is 1.37 fold enrichment (6-mer frequency, TF over GST control) in assay [1]; 1.29 fold enrichment (6-mer frequency, TF over GST control) in assay [2]; 1.13 fold enrichment (6-mer frequency, TF over GST control) in assay [3]; 1.21 fold enrichment (6-mer frequency, TF over GST control) in assay [4]; 1.47 fold enrichment (6-mer frequency, TF over GST control) in assay [5]; 1.1 fold enrichment (6-mer frequency, TF over GST control) in assay [6]. Also, the binding signal is 1.4 fold enrichment (6-mer frequency, TF over GST control) in [7]; 1.04 fold enrichment (6-mer frequency, TF over GST control) in assay [8]; 1.11 fold enrichment (6-mer frequency, TF over GST control) in [9]; 1.37 fold enrichment (6-mer frequency, TF over GST control) in assay [10].

For CTTGCC, the binding signal in assay [1] was 1.29 fold enrichment (6-mer frequency, TF over GST control); in assay [2] it was 1.17 fold enrichment (6-mer frequency, TF over GST control); in assay [3] it was 1.1 fold enrichment (6-mer frequency, TF over GST control); in [4] it was 1.66 fold enrichment (6-mer frequency, TF over GST control); in assay [5], 1.26 fold enrichment (6-mer frequency, TF over GST control); in [6], 1.17 fold enrichment (6-mer frequency, TF over GST control). For the same sequence, the binding signal is 1.24 fold enrichment (6-mer frequency, TF over GST control) in [7]; 1.43 fold enrichment (6-mer frequency, TF over GST control) in assay [8]; 1.1 fold enrichment (6-mer frequency, TF over GST control) in [9]; 1.25 fold enrichment (6-mer frequency, TF over GST control) in [10].

Turning to TGAATT, the binding signal in assay [1] is 1.18 fold enrichment (6-mer frequency, TF over GST control); in assay [2], 1.15 fold enrichment (6-mer frequency, TF over GST control); in [3], 1.23 fold enrichment (6-mer frequency, TF over GST control); in assay [4] it was 1.34 fold enrichment (6-mer frequency, TF over GST control); in [5], 1.16 fold enrichment (6-mer frequency, TF over GST control); in assay [6] it was 1.01 fold enrichment (6-mer frequency, TF over GST control). For the same sequence, the binding signal was 1.19 fold enrichment (6-mer frequency, TF over GST control) in assay [7]; 1.12 fold enrichment (6-mer frequency, TF over GST control) in [8]; 1.38 fold enrichment (6-mer frequency, TF over GST control) in assay [9]; 1.23 fold enrichment (6-mer frequency, TF over GST control) in [10].

For the origin of these results see PMC7862700, “An all-to-all approach to the identification of sequence-specific readers for epigenetic DNA modifications on cytosine”.
